High-throughput results as filed in PubChem BioAssay.
IL1B secr inh = inflammasome signaling inhibition, IL-1 beta readout; THP-1 LPS/ATP IL-1B secretion, AlphaLISA, 16 h; active compounds read low; activity change, % at 57.5 µM; actives 4.7% (n = 360,000); AID 743279; in the data active = activity change below about -50%; inconclusive = mostly about -30% to -49%; also: % is scaled to controls: 0 for no effect and ±100 for the full control effect
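THP-1 cells pretreated 1 hr with compounds (up to 57.5 uM final), then stimulated with LPS (250 ng/mL final) plus ATP (1.25 mM final); secreted IL-1B measured by AlphaLISA after 16 hr, decreased signal indicating inhibition.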
TDP1 cell CPT = DT40-hTDP1 cell growth loss with CPT. chicken DT40 Tdp1-/-;hTDP1 cells + 20 nM CPT, ATP luminescence, 48 h. actives 12% (n = 420,000). Potency, µM (top dose mostly 46.2 µM), for the others: at the highest dose activity change, negative = growth inhibition, actives largely listed as inhibitors; also: potency is read from the fitted curve at half-maximal effect; % is scaled to controls: 0 for no effect and ±100 for the full control effect; nearly all actives have a fitted effect of over 55% in size
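Chicken DT40 Tdp1-/- cells complemented with human TDP1, 400 cells/well, exposed to compounds plus 20 nM camptothecin for at least 48 h at 37 C; viability read as ATP content by CellTiter-Glo luminescence.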
HepG2 tox = kills HepG2 cells in TGF-b inhibitor counter-screen | HepG2 CAGA-GFP viability, ATP luminescence, 18 h | Potency, µM (highest dose often 46.1 µM), for inactives: top-dose activity change, negative = cytotoxicity, usual class: cytotoxic | actives 0.76% (n = 410,000) | AID 588856; also: potency is read from the fitted curve at half-maximal effect
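HepG2 CAGA-GFP cells (1000/well, DMEM with 1% FBS) received compound, then TGF-beta at 500 pg/mL final, and were incubated 18 hours at 37 degrees C. Viability was read by CellTiter-Glo luminescence. Media-only wells were set as complete cell-killing and DMSO as no toxicity.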
TDP1 inh = TDP1 (human) enzyme inhibition. AID 485290. recombinant TDP1, AlphaScreen DNA substrate cleavage. actives 0.28% (n = 350,000). Potency, µM (titrated, usually from 130 µM), for the others: at the top dose activity change, negative = inhibition, most hits filed as inhibitors; also: potency is read from the fitted curve at half-maximal effect; % is scaled to controls: 0 for no effect and ±100 for the full control effect; nearly all actives have a fitted effect of over 40% in size
Target sequence (Q9NUW8 whole entry, looked up): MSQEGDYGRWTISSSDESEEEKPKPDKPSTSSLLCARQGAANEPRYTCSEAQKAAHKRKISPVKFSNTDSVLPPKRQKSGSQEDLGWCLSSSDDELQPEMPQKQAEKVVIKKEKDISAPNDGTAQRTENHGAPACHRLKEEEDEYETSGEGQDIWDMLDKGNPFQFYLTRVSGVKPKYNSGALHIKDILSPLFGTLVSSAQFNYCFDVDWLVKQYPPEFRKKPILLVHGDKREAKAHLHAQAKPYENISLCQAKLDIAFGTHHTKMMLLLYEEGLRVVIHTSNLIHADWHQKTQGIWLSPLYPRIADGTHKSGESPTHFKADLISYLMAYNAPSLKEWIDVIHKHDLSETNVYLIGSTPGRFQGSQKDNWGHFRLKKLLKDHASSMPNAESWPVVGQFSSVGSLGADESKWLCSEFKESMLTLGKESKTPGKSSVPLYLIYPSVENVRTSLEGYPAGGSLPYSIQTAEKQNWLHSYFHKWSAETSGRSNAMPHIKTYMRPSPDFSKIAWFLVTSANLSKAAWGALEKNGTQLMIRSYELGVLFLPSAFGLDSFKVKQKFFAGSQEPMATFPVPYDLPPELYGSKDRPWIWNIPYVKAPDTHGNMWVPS
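E. coli-derived human Tdp1, 1 nM final. Cpd preinc 15 min RT; substrate 15 nM final, 5 min RT; AS bead mix 10 ug/ml final, 10 min RT. Signal loss = tyrosine-FITC cleavage. No-enzyme wells = max signal.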
TGFb SMAD3 inh = inhibitors of TGF-b signaling; HepG2 CAGA-GFP TGF-b/SMAD3 reporter, GFP fluorescence, 18 h; TGF-beta stimulated, 500 pg/mL final; Potency, µM (series often up to 46.1 µM), without a hit: top-dose activity, negative = inhibition, actives largely listed as inhibitors; actives 1.2% (n = 410,000); AID 588855; also: potency is read from the fitted curve at half-maximal effect; % is scaled to controls: 0 for no effect and ±100 for the full control effect; nearly all actives have a fitted effect of over 65% in size
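HEPG2 CAGA-GFP reporter cells (1000/well, DMEM with 1% FBS) received compounds, then recombinant TGF-beta at 500 pg/mL final for 18 hours at 37 degrees C. Per-cell GFP summed per well was normalised to unstimulated and stimulated DMSO controls before curve fitting.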
TDP1 cell noCPT = qHTS for Inhibitors of human tyrosyl-DNA phosphodiesterase 1 (TDP1): qHTS in cells in absence of CPT; DT40 Tdp1-/- hTDP1 cells, no CPT, ATP luminescence, 48 h; Potency, µM (doses to about 46.2 µM), for inactives: top-dose activity change, negative = growth inhibition, most hits filed as inhibitors; actives 15% (n = 420,000); also: potency is read from the fitted curve at half-maximal effect; % is scaled to controls: 0 for no effect and ±100 for the full control effect; nearly all actives have a fitted effect of over 55% in size
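Growth kinetics read by CellTiter-Glo luminescence after ≥48 hr at 37 °C. Cells: DT40 Tdp1-/- stably carrying human TDP1, 400 per well, compound exposure in the absence of CPT (DMSO vehicle).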
* = called active by the depositor; ? = inconclusive; / = no result shown; [ ] = dose if it differs, or a comment. Rows were chosen to be rich in hits. Some 18% of all compounds tested hit in one or more screens of this group. Unless noted, calls follow the shape of the dose curve; as a rule, active = well fitted curve in the direction sought with a large enough effect; inconclusive = small, poorly fitted or top-dose-only effect, or another doubt; inactive = no such curve, though single readings can be large; an effect the other way counts as inactive or inconclusive.

SMILES	IL1B secr inh	TDP1 cell CPT	HepG2 tox	TDP1 inh	TGFb SMAD3 inh	TDP1 cell noCPT
CCOc1ccccc1N1CC(C(=O)Nc2cc(Cl)ccc2C)CC1=O (centres undefined)	-1.7	3.3%	-30.5%	1.8%	-1.0%	-15.5%
O=C1CC(CC(=O)N2CC3CCCC2C3)(c2cccc(F)c2)C(=O)N1Cc1cccnc1 (centres undefined)	/	?	/	/	/	18.4µM*
COc1ccc(NC(=O)c2cn(C)c(=O)c3cc(OC)c(OC)cc23)cc1OC	30.3	16.0%	-132.8%	/	2.0%	-18.2%
COc1ccc(CN(C)C(=O)C2CC(=O)N(c3ccc4c(c3)OCCO4)C2)c(OC)c1 (centres undefined)	-10.5	20.6µM*	-21.3%	4.2%	-0.5%	16.4µM*
CCCCCc1cc(=O)oc2c(C(CCN(CC)CC)c3cc(OC)c(OC)c(OC)c3)c(OC)cc(OC)c12 (centres undefined)	?	?	17.8µM*	4.7%	?	18.4µM*
CC(C)C(=O)N1CCC1(C)C(=O)Nc1ccc2cn[nH]c2c1 (centres undefined)	2.1	-9.3%	-7.0%	/	-3.8%	-2.5%
COc1cccc(CNC(=O)C2CCN(c3nnc(-n4c(C)ccc4C)s3)CC2)c1	/	?	-34.2%	5.1%	/	14.6µM*
CCN(CC)C(=O)Cn1cc(SCC(=O)NC)c2ccccc21	-5.1	5.0%	4.6%	3.7%	-14.5%	1.4%
O=C(NC1CC1)c1ccc2c(c1)C1C3CCC(C3)C1C(c1ccccc1)N2 (centres undefined)	?	?	-19.6%	5.6%	-5.4%	25.9µM*
O=C(NNC(=S)Nc1cccc(C(F)(F)F)c1)c1ccc(Cl)cc1Cl	-52.2*	?	-57.3%	8.2%	?	25.9µM*
Cc1cc(=O)[nH]c(N=N/C(=N/Nc2ccccc2C)c2ccccc2)n1	161.3	4.61µM*	-9.0%	9.3%	-4.3%	5.17µM*
CCc1ccc(N(C(=O)c2snc(C(N)=O)c2N)C(C(=O)NCC2CCCO2)c2ccco2)cc1 (centres undefined)	-23.5	23.1µM*	2.7%	10.6%	18.7%	18.4µM*
COc1cc2cnc(-c3ccccc3)cc2cc1OC	-20.3	18.4µM*	-19.4%	-0.2%	0.3%	?
COc1ccc(CCNC(=O)c2cc(Sc3cccc(Cl)c3)nc3ccccc23)cc1OC	/	8.2µM*	-21.1%	2.6%	-54.9%	7.31µM*
Oc1cc(-c2ccccc2)c2ccccc2c1	-112.9*	18.4µM*	-60.4%	3.4%	?	?
CC(=O)c1ccc(-c2cc([C@H]3[C@H]4C=CC[C@@H](C)[C@@H]4C(=O)N3Cc3ccccc3)ccc2F)cc1	-23.1	14.6µM*	8.3%	2.4%	?	13µM*
Cc1cccnc1NC(=S)NCCc1ccccc1	-20.8	?	-20.8%	9.9%	?	20.6µM*
COc1ccc(NC(=O)Nc2ccc(Cc3ccncc3)cc2)cc1OC	-23.1	-11.7%	-20.7%	-3.8%	10.8%	-29.0%
O=C1NC[C@H](CCCCN2CCN(CCc3ccccc3)C(=O)C2=O)N(CCC2CCCCC2)C1=O	-9.4	2.2%	/	/	/	-25.9%
CCc1ccccc1NS(=O)(=O)c1ccc(-c2coc(C)n2)cc1	/	?	-19.4%	4.4%	-18.7%	?
S=C(N=Nc1ccccc1)NNc1ccccc1	-6.8	3.66µM*	-5.5%	11.0%	-16.6%	?
Cc1cc(C(=O)CSc2nnc(-c3ccc4c(c3)OCO4)o2)c(C)n1-c1ccc(F)cc1	43.3	-12.2%	-1.7%	2.6%	?	-2.2%
COc1ccc(C(=O)Nc2nc3ccccc3[nH]2)cc1OC	-12.0	-21.0%	-9.4%	0.4%[56.1 µM]	9.2%	-22.6%
Cc1c(C)c2cc3c(c(C)c2oc1=O)OCN(CCc1ccccc1)C3	/	13µM*	-19.8%	12.3%	1.9%	?
COc1ccc(-c2nnc3n2N=C(c2cc(OC)ccc2OC)CS3)c(OC)c1	/	/	/	6.8%	/	/
SMILES	IL1B secr inh	TDP1 cell CPT	HepG2 tox	TDP1 inh	TGFb SMAD3 inh	TDP1 cell noCPT
CCCCOC(=O)c1ccc(Nc2nc3ccccc3c3nnc(C)n23)cc1	/	16.4µM*	-9.1%	14.1%	0.0%	20.6µM*
CCCOc1ccc(-c2cc3onc(-c4ccccc4)c3c(=O)n2C)cc1	36.2	25.9µM*	-1.6%	-2.9%	1.7%	18.4µM*
CCCCn1c(N)c(N(Cc2ccccc2OC)C(=O)c2c(CC)noc2C)c(=O)[nH]c1=O	16.3	-25.0%	0.6%	0.3%	17.5%	0.8%
CC(C)(C)OC(=O)N1CCC[C@@H]1C(=O)NCc1ccccc1Cl	30.1	-16.8%	/	/	/	-29.9%
CS(=O)(=O)c1ccc2nc(NC(=O)c3cccc(NS(=O)(=O)c4ccc(F)c(F)c4)c3)sc2c1	35.7	?	-25.7%	5.4%	17.8µM*	?
Cc1[nH]c(=O)[nH]c(=O)c1/C=N/NC(=O)[C@H](C)N	-12.4	-3.6%	23.2%	-9.9%	12.3%	?
CCOC(=O)c1cnc2cc(-c3ccc(Br)cc3)nn2c1C	1.2	-10.4%	5.1%	/	-5.9%	2.6%
NCCC[C@@H](CC(=O)N[C@@H]1CCCC[C@H]1C(=O)N[C@H](CC(=O)N[C@@H](CCC(=O)O)CC(=O)O)Cc1c[nH]c2ccccc12)NC(=O)C[C@H](Cc1ccccc1)NC(=O)[C@@H]1CCCC[C@H]1N	/	/	/	6.9%	/	/
CCN1C(=O)[C@H]2[C@@H](c3ccc(-c4ccc(C(C)=O)cc4)cc3)N[C@@](Cc3ccccc3)(C(=O)OC)[C@H]2C1=O	-19.9	13µM*	6.0%	1.7%	18.3%	?
O=C1NC(=Nc2cccnc2)S/C1=C/c1ccc(F)cc1	13.2	2.91µM*	11.5%	-1.3%	30.5%	3.26µM*
Cc1nnc(SCC(=O)Nc2ccc(S(N)(=O)=O)cc2)n(N)c1=O	19.6	10.3%	7.9%	-8.0%	-2.6%	1.9%
Oc1c(Br)cc(Br)cc1/C=N/c1nccs1	24.4	?	-0.5%	0.8%	?	18.4µM*
COc1ccc(CCNC(=O)c2oc3ccccc3c2C)cc1	-9.8	?	-13.7%	-14.1%	-1.4%	?
CN(CC(=O)Nc1cccc(F)c1)C(=O)C1(c2ccccc2)CC1	-4.7	-9.4%	-60.9%	1.8%	-12.6%	3.9%
COc1ccc(NC(=O)CN(c2cc(C)cc(C)c2)S(=O)(=O)c2c(C)n[nH]c2C)cc1	-8.0	29.1µM*	-24.6%	1.3%	-2.5%	?
COc1cccc(/C=N/NC(=O)C(=O)N2CCCC2)c1O	116.7	?	-0.4%	-8.3%	-1.2%	16.4µM*
CC1CC(C)CN(c2oc(-c3ccccc3F)nc2C#N)C1 (centres undefined)	-6.3	?	-9.6%	/	-0.4%	?
